From the supplement of paper PMC8728848
Only a selection was taken, and the strongest signals are over-represented in it overall.

Assays:
Assay in all cases: glycan array binding signal (z-score within array); higher = stronger binding
Conditions in all cases: glycan notation: IUPAC condensed, linker removed
[1] = biological target: Fuc(a1-2)Gal(b1-3)GlcNAc(b1-2)Man(a1-3)[Fuc(a1-2)Gal(b1-3)GlcNAc(b1-2)Man(a1-6)]Man(b1-4)GlcNAc(b1-4)[Fuc(a1-6)]GlcNAc
Summary of the method: (§1)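 From the Consortium for Functional Glycomics database, 3228 arrays were curated, keeping only those whose protein sequence was available. Binding is given as a within-array Z-score averaged across arrays sharing a protein sequence and across linkers. Negative Z-scores can be read as non-binding.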

[2] = biological target: Fuc(a1-2)Gal(b1-3)[Fuc(a1-4)]GlcNAc(b1-2)Man(a1-3)[Fuc(a1-2)Gal(b1-3)[Fuc(a1-4)]GlcNAc(b1-2)Man(a1-3)]Man(b1-4)GlcNAc(b1-4)GlcNAc
Summary of the method: as §1

Fuc(a1-2)Gal(b1-4)Glc = biological target: Fuc(a1-2)Gal(b1-4)Glc
Summary of the method: as §1

[3] = biological target: Fuc(a1-2)Gal(b1-4)GlcNAc(b1-3)GalNAc
Summary of the method: as §1

Fuc(a1-2)Gal6S(b1-4)Glc = biological target: Fuc(a1-2)Gal6S(b1-4)Glc
Summary of the method: as §1

[4] = biological target: Fuc(a1-2)Gal6S(b1-4)Glc6S
Summary of the method: as §1

[5] = biological target: Fuc(a1-2)[GalNAc(a1-3)]Gal(b1-4)GlcNAc(b1-3)GalNAc
Summary of the method: as §1

[6] = biological target: Fuc(a1-3)[Gal(b1-4)]GlcNAc(b1-6)GalNAc
Summary of the method: as §1

[7] = biological target: Fuc(a1-3)[Gal3S(b1-4)]GlcNAc6S
Summary of the method: as §1

[8] = biological target: Gal(a1-3)Gal(b1-3)GlcNAc(b1-3)GalNAc
Summary of the method: as §1

[9] = biological target: Gal(a1-3)Gal(b1-3)[Fuc(a1-4)]GlcNAc(b1-2)Man(a1-3)[Gal(a1-3)Gal(b1-3)[Fuc(a1-4)]GlcNAc(b1-2)Man(a1-6)]Man(b1-4)GlcNAc(b1-4)GlcNAc
Summary of the method: as §1

[10] = biological target: Gal(a1-3)Gal(b1-4)GlcNAc(b1-3)GalNAc
Summary of the method: as §1

Gal(a1-4)Gal(b1-4)GlcNAc = biological target: Gal(a1-4)Gal(b1-4)GlcNAc
Summary of the method: as §1

[11] = biological target: Gal(a1-4)Gal(b1-4)GlcNAc(b1-3)Gal(b1-4)Glc
Summary of the method: as §1

[12] = biological target: Gal(b1-3)[Fuc(a1-4)]GlcNAc(b1-2)Man
Summary of the method: as §1

[13] = biological target: Gal(b1-3)[Fuc(a1-4)]GlcNAc(b1-2)Man(a1-3)[Gal(b1-3)[Fuc(a1-4)]GlcNAc(b1-2)Man(a1-6)]Man(b1-4)GlcNAc(b1-4)[Fuc(a1-6)]GlcNAc
Summary of the method: as §1

[14] = biological target: Gal(b1-4)GalNAc(a1-3)[Fuc(a1-2)]Gal(b1-4)GlcNAc
Summary of the method: as §1

Gal(b1-4)GlcNAc = biological target: Gal(b1-4)GlcNAc
Summary of the method: as §1

[15] = biological target: Gal(b1-4)GlcNAc(a1-6)Gal(b1-4)GlcNAc
Summary of the method: as §1

[16] = biological target: Gal(b1-4)GlcNAc(b1-3)Gal(b1-4)GlcNAc(b1-3)Gal(b1-4)GlcNAc(b1-2)Man(a1-3)[Gal(b1-4)GlcNAc(b1-3)Gal(b1-4)GlcNAc(b1-3)Gal(b1-4)GlcNAc(b1-2)Man(a1-6)]Man(b1-4)GlcNAc(b1-4)[Fuc(a1-6)]GlcNAc
Summary of the method: as §1

[17] = biological target: Gal(b1-4)GlcNAc(b1-3)Gal(b1-4)GlcNAc(b1-3)Gal(b1-4)GlcNAc(b1-3)Gal(b1-4)GlcNAc(b1-2)Man(a1-3)[Gal(b1-4)GlcNAc(b1-3)Gal(b1-4)GlcNAc(b1-3)Gal(b1-4)GlcNAc(b1-3)Gal(b1-4)GlcNAc(b1-2)Man(a1-6)]Man(b1-4)GlcNAc(b1-4)[Fuc(a1-6)]GlcNAc
Summary of the method: as §1

[18] = biological target: Gal(b1-4)GlcNAc(b1-3)Gal(b1-4)GlcNAc(b1-3)[Gal(b1-4)GlcNAc(b1-3)Gal(b1-4)GlcNAc(b1-6)]GalNAc
Summary of the method: as §1

[19] = biological target: Gal3S(b1-3)[Fuc(a1-4)]GlcNAc
Summary of the method: as §1

Gal3S(b1-4)Glc = biological target: Gal3S(b1-4)Glc
Summary of the method: as §1

Gal3S6S(b1-4)GlcNAc6S = biological target: Gal3S6S(b1-4)GlcNAc6S
Summary of the method: as §1

[20] = biological target: GalNAc(b1-4)GlcNAc(b1-2)Man(a1-3)[GalNAc(b1-4)GlcNAc(b1-2)Man(a1-6)]Man(b1-4)GlcNAc(b1-4)GlcNAc
Summary of the method: as §1

GalNAc(b1-4)GlcNAc6S = biological target: GalNAc(b1-4)GlcNAc6S
Summary of the method: as §1

[21] = biological target: GlcNAc(a1-4)Gal(b1-4)GalNAc
Summary of the method: as §1

[22] = biological target: GlcNAc(a1-4)Gal(b1-4)GlcNAc(b1-3)Gal(b1-4)[Fuc(a1-3)]GlcNAc(b1-3)Gal(b1-4)[Fuc(a1-3)]GlcNAc
Summary of the method: as §1

[23] = biological target: GlcNAc(b1-2)[GlcNAc(b1-4)]Man(a1-3)[GlcNAc(b1-4)][GlcNAc(b1-2)[GlcNAc(b1-6)]Man(a1-6)]Man(b1-4)GlcNAc(b1-4)GlcNAc
Summary of the method: as §1

[24] = biological target: GlcNAc(b1-2)[GlcNAc(b1-6)]Man(a1-6)[GlcNAc(b1-4)][GlcNAc(b1-2)Man(a1-3)]Man(b1-4)GlcNAc(b1-4)GlcNAc
Summary of the method: as §1

GlcNAc(b1-3)Fuc = biological target: GlcNAc(b1-3)Fuc
Summary of the method: as §1

GlcNAc(b1-3)Gal = biological target: GlcNAc(b1-3)Gal
Summary of the method: as §1

[25] = biological target: GlcNAc(b1-3)Gal(b1-4)GlcNAc(b1-3)Gal(b1-4)GlcNAc(b1-2)Man(a1-3)[GlcNAc(b1-3)Gal(b1-4)GlcNAc(b1-3)Gal(b1-4)GlcNAc(b1-2)Man(a1-6)]Man(b1-4)GlcNAc(b1-4)[Fuc(a1-6)]GlcNAc
Summary of the method: as §1

[26] = biological target: GlcNAc(b1-3)Gal(b1-4)GlcNAc(b1-3)Gal(b1-4)GlcNAc(b1-3)Gal(b1-4)GlcNAc(b1-2)Man(a1-3)[GlcNAc(b1-3)Gal(b1-4)GlcNAc(b1-3)Gal(b1-4)GlcNAc(b1-3)Gal(b1-4)GlcNAc(b1-2)Man(a1-6)]Man(b1-4)GlcNAc(b1-4)[Fuc(a1-6)]GlcNAc
Summary of the method: as §1

Kdn(a2-3)Gal(b1-4)Glc = biological target: Kdn(a2-3)Gal(b1-4)Glc
Summary of the method: as §1

[27] = biological target: Man(a1-2)Man(a1-3)[Man(a1-2)Man(a1-6)]Man
Summary of the method: as §1

[28] = biological target: Neu5Ac(a2-3)Gal(b1-3)GlcNAc(b1-2)Man(a1-3)[Neu5Ac(a2-3)Gal(b1-3)GlcNAc(b1-2)Man(a1-6)]Man(b1-4)GlcNAc(b1-4)GlcNAc
Summary of the method: as §1

[29] = biological target: Neu5Ac(a2-3)Gal(b1-3)GlcNAc(b1-3)Gal(b1-3)GlcNAc
Summary of the method: as §1

[30] = biological target: Neu5Ac(a2-3)Gal(b1-3)GlcNAc(b1-3)GalNAc
Summary of the method: as §1

[31] = biological target: Neu5Ac(a2-3)Gal(b1-4)GlcNAc(b1-2)Man
Summary of the method: as §1

[32] = biological target: Neu5Ac(a2-3)Gal(b1-4)GlcNAc(b1-3)Gal(b1-3)GlcNAc
Summary of the method: as §1

[33] = biological target: Neu5Ac(a2-3)Gal(b1-4)[Fuc(a1-3)]GlcNAc(b1-6)[Gal(b1-3)]GalNAc
Summary of the method: as §1

[34] = biological target: Neu5Ac(a2-3)Gal(b1-4)[Fuc(a1-3)]GlcNAc(b1-6)[Neu5Ac(a2-3)Gal(b1-3)]GalNAc
Summary of the method: as §1

[35] = biological target: Neu5Ac(a2-3)[GalNAc(b1-4)]Gal(b1-4)GlcNAc(b1-3)GalNAc
Summary of the method: as §1

Neu5Ac(a2-6)Gal(b1-4)Glc = biological target: Neu5Ac(a2-6)Gal(b1-4)Glc
Summary of the method: as §1

[36] = biological target: Neu5Ac(a2-6)Gal(b1-4)GlcNAc(b1-6)GalNAc
Summary of the method: as §1

[37] = biological target: Neu5Ac9Ac(a2-3)Gal(b1-3)GlcNAc
Summary of the method: as §1

[38] = biological target: Neu5Ac9Ac(a2-3)Gal(b1-4)GlcNAc
Summary of the method: as §1

[39] = biological target: Neu5Gc(a2-8)Neu5Gc(a2-6)Gal(b1-4)GlcNAc
Summary of the method: as §1

B1: FGF1 (Homo sapiens), P05230 (protein)
chain: MAEGEITTFTALTEKFNLPPGNYKKPKLLYSNGGHFLRILPDGTVDGTRDRSDQHIQLQLSAESVGEVYIKSTETGQYLAMTDGLLYGSQTPNEECLFLERLEENHYNTYISKHAEKNWFVGLKKNGSCKRGPRTHYGQAILFLPLPASSED
glycan array binding signal (z-score) [1]: 0.366 | glycan array binding signal (z-score) [2]: 2.84 | glycan array binding signal (z-score) (Fuc(a1-2)Gal(b1-4)Glc): -0.358 | glycan array binding signal (z-score) [3]: 1.33 | glycan array binding signal (z-score) (Fuc(a1-2)Gal6S(b1-4)Glc): 0.397 | glycan array binding signal (z-score) [4]: 0.797 | glycan array binding signal (z-score) [5]: -0.242 | glycan array binding signal (z-score) [6]: 1.04 | glycan array binding signal (z-score) [7]: 1.09 | glycan array binding signal (z-score) [8]: 0.646 | glycan array binding signal (z-score) [9]: 3.56 | glycan array binding signal (z-score) [10]: -0.582 | glycan array binding signal (z-score) (Gal(a1-4)Gal(b1-4)GlcNAc): 0.333 | glycan array binding signal (z-score) [11]: 0.423 | glycan array binding signal (z-score) [12]: 3.59 | glycan array binding signal (z-score) [13]: 3.02 | glycan array binding signal (z-score) [14]: -0.949 | glycan array binding signal (z-score) (Gal(b1-4)GlcNAc): -0.031 | glycan array binding signal (z-score) [15]: -0.827 | glycan array binding signal (z-score) [16]: 2.98 | glycan array binding signal (z-score) [17]: 1.05 | glycan array binding signal (z-score) [18]: 1.64 | glycan array binding signal (z-score) [19]: 3.14 | glycan array binding signal (z-score) (Gal3S(b1-4)Glc): -0.046 | glycan array binding signal (z-score) (Gal3S6S(b1-4)GlcNAc6S): 1.04 | glycan array binding signal (z-score) [20]: 6.98 | glycan array binding signal (z-score) (GalNAc(b1-4)GlcNAc6S): -0.848 | glycan array binding signal (z-score) [21]: 0.705 | glycan array binding signal (z-score) [22]: 1.24 | glycan array binding signal (z-score) [23]: -0.751 | glycan array binding signal (z-score) [24]: -0.832 | glycan array binding signal (z-score) (GlcNAc(b1-3)Fuc): 0.25 | glycan array binding signal (z-score) (GlcNAc(b1-3)Gal): -0.782 | glycan array binding signal (z-score) [25]: -0.417 | glycan array binding signal (z-score) [26]: 1.12 | glycan array binding signal (z-score) (Kdn(a2-3)Gal(b1-4)Glc): 3.53 | glycan array binding signal (z-score) [27]: -0.916 | glycan array binding signal (z-score) [28]: 4.88 | glycan array binding signal (z-score) [29]: -0.881 | glycan array binding signal (z-score) [30]: -0.187 | glycan array binding signal (z-score) [31]: 5.56 | glycan array binding signal (z-score) [32]: -0.884 | glycan array binding signal (z-score) [33]: 0.146 | glycan array binding signal (z-score) [34]: 0.465 | glycan array binding signal (z-score) [35]: -0.27 | glycan array binding signal (z-score) (Neu5Ac(a2-6)Gal(b1-4)Glc): 0.536 | glycan array binding signal (z-score) [36]: 4.24 | glycan array binding signal (z-score) [37]: 1.47 | glycan array binding signal (z-score) [38]: -0.689 | glycan array binding signal (z-score) [39]: -0.059
